This is a sample that favours compounds with a hit; in the whole collection about 19% have one here.
Pf growth 96h – Primary qHTS for delayed death inhibitors of the malarial parasite plastid, 96 hour incubation | P. falciparum luciferase reporter growth, 96 h | Potency, µM (top dose mostly 28.7 µM), actives largely listed as inhibitors | 6.9% of 320,000 active | AID 504834, 2011
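Luminescence readout: decreased luciferase signal marks inhibited growth of reporter-expressing P. falciparum in infected red cells (2% hematocrit, 0.05% parasitemia final), exposed to compound two generations (96 h, 37 C, 5% CO2).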
CHX counter – Cycloheximide Counterscreen for Small Molecule Inhibitors of Shiga Toxin | cell reporter, cycloheximide protein synthesis inhibition counterscreen | max response, % | AID 2314, 2010 | 12% of 300,000 active; in the data active = max response mostly above about 13%, no sharp cut-off; inactive = mostly below about 14%; note: read at 38.3 µM for the half of the compounds with a filed dose
MARV entry inh – qHTS for inhibitors of binding or entry into cells for Marburg Virus | Marburg virus pseudotyped entry inhibition, cell reporter | Potency, µM (titrated, usually from 37.8 µM), actives largely listed as inhibitors | 1.8% of 300,000 active; calls by dose curve; tested in HEK293 cells
Pf growth 48h – Primary qHTS for delayed death inhibitors of the malarial parasite plastid, 48 hour incubation; P. falciparum luciferase growth in erythrocytes, 48 h; Potency, µM (doses to about 28.7 µM), most hits filed as inhibitors; 5.9% of 310,000 active
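Luminescence readout; reporter = integrated firefly luciferase in P. falciparum. RBC culture at 2% hematocrit, 0.1% parasitemia final, 37 C/5% CO2; decreased signal taken as growth inhibition.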
LASV entry inh – qHTS for Inhibitors of binding or entry into cells for Lassa Virus; 1.2% of 300,000 active; Potency, µM (titrated, usually from 37.9 µM), actives largely listed as inhibitors; Lassa virus pseudotype entry inhibition, cell reporter; calls by dose curve; tested in HEK293 cells; note: nearly all actives have a fitted effect of over 50% in size
Shiga toxin inh – A qHTS for Small Molecule Inhibitors of Shiga Toxin; Vero cells, Shiga toxin protein synthesis inhibition reporter; inhibition, % at 38.7 µM; 9.2% of 290,000 active; in the data active = inhibition mostly above about 28%, no sharp cut-off; inactive = mostly below about 43%
A number is an active result; n = inactive; u = inconclusive; x = no result given; + = active, no number; [ ] = another dose, or the depositor's remark. Unless noted, calls come from the whole dose curve; as a rule, active = well fitted inhibition curve with a large enough effect; inconclusive = small, poorly fitted or top-dose-only effect, or another doubt; inactive = no such curve, though single readings can be large or run the other way.

SMILES | Pf growth 96h | CHX counter | MARV entry inh | Pf growth 48h | LASV entry inh | Shiga toxin inh
O=C(/C=C/c1ccccc1)c1ccc2c(c1)OCO2 | n | 37 | x | n | x | 59
COc1ccc(NC(=O)N2CCN(c3nc4ccccc4n3C(C)C)CC2)cc1 | n | n | u | u | n | n
Clc1ccc2c(c1)C1OCCC1C(c1ccco1)N2 (stereo unspecified) | n[5.75 µM] | 26.4 | n | n | n | 65.7
CCC(=O)Nc1cccc(NC(=O)c2cc3ccccc3o2)c1 | n | 45 | u | n | n | 100
Cc1ccc(NC(=S)NCCc2ccccc2)c(C)c1 | n | 17 | n | u | n | n
Cc1cc(N)n2ncc(-c3cccc(Br)c3)c2n1 | n | 41 | n | n | u | 110
COc1cc(C=C2C(=O)OC(C)(C)OC2=O)ccc1OCC(=O)Nc1ccccc1 | u | 17 | x | n | x | 95
CCN(CC)CCN1C(=O)c2cccc3cc(N)cc(c23)C1=O | u | n | 10µM | u | n | n
CCOc1ccccc1NC(=O)Cn1c(=O)n(-c2ccc(Cl)cc2)c(=O)c2oc3ccccc3c21 | x | x | x | x | n | x
Cc1ccn2c(CNCCCn3cccn3)c(C(=O)N3CCCCCC3)nc2c1 | n | n | n | n | n | n
CC(=O)C1=C(c2ccc(Br)cc2)C(=O)c2ccccc2C1=O | u | n | 5.2µM | u | 2.5µM | n
COc1cccc(CNC(=O)C2CCN(S(=O)(=O)c3ccc4c(c3)NC(=O)C(C)S4)CC2)c1 (stereo unspecified) | u | n | n | u | n | n
Cc1ccc(N=C2NC(=O)C(CC(=O)NCc3ccccc3)S2)cc1C (stereo unspecified) | n | n | n | n | n | n
CCCCNC(=S)N/N=C/C1=CCC2CC1C2(C)C (stereo unspecified) | 12µM | n | u | 9.3µM | u | n
C=CCNC(=O)COCc1cc(-c2ccc3c(c2)OCO3)on1 | n | 27 | n | n | n | 39
Cc1csc2cc(-c3cccc([N+](=O)[O-])c3)c(-c3cccc([N+](=O)[O-])c3)c[n+]12 | 0.47µM | n | n | 1µM | n | n
COc1ccc(/C=N/n2cc(-c3ccccc3)nc2N)cc1 | 10µM | 28 | u | u | n | 43
Cc1cc(NC(=O)c2ccc3nc(C)sc3c2)no1 | u | 43 | n | n | u | 195
CCCCNc1cc(NC(C)=O)cc2cc(OC)c(OC)cc12 | n | n | n | u | n | n
CCOc1cccc2oc(-c3ccccc3Cl)cc(=O)c12 | x | 59 | x | x | x | +
Nc1nc(C(=O)N2CCOCC2)nn1S(=O)(=O)c1ccc(Cl)cc1 | n | n | n | n | n | n
c1ccc(-c2nc(-n3ccnc3)nc(-n3ccnc3)n2)cc1 | 2.3µM | n | u | 8.3µM | n | n
CCN(C(=O)C1CCCO1)c1ccccc1 (stereo unspecified) | u | n | n | n | n | n
O=C1CC(c2nc3ccccc3[nH]2)CN1c1cccc(C(F)(F)F)c1 (stereo unspecified) | u | n | n | n | u | n
Cc1cc(=O)[nH]c(N/N=C/c2ccccc2Cl)n1 | u | n | x | n | x | n
SMILES | Pf growth 96h | CHX counter | MARV entry inh | Pf growth 48h | LASV entry inh | Shiga toxin inh
O=C(NCCc1ccccc1)C1COc2ccccc2O1 (stereo unspecified) | n | n | x | n[0.00184 µM] | x | n
C[C@H](N)Cc1c[nH]c2ccc(OCc3cccs3)cc12 | x | x | 20.6µM | x | x | x
COc1cc(N2CCOCC2)ccc1/C=C1\C(=O)NC(=O)N(Cc2cccs2)C1=O | n | n | n | n | n | n
COc1ccc2c(c1)CCc1sc(NC(=O)c3cccc(Br)c3)nc1-2 | x | x | x | x | n | x
CCN(CCn1cccn1)C(=O)c1cc(COc2cc(C)ccc2C)on1 | u | 62 | u | n | u | 168
COc1ccc(NC(=O)C2CCCO2)cc1OC (stereo unspecified) | n | n | n | x | n | n
N#Cc1nc(-c2ccc(F)cc2)oc1N1CCCC1 | 0.29µM | n | u | n | n | n
COc1ccccc1CNC(=O)CCCC(=O)n1ncc2cc(C)ccc21 | n | n | x | n | x | n
Cc1ccc(S(=O)(=O)CCC(=O)Nc2ccccc2C)cc1 | n | n | n | n | n | n
CC(C)(C)c1ccc(N2C(=O)CC(C/C=C/c3ccccc3)C2=O)cc1 (stereo unspecified) | n | n | x | n | x | n
O=C(O)/C=C/c1ccc([N+](=O)[O-])o1 | u | n | u | n | n | n
CCC(=O)Oc1ccc(C/C(=N\O)c2ccc(O)cc2O)o1 | u | n | n | n | n | n
O=C(Nc1cccc([N+](=O)[O-])c1)c1ccc2c(c1)OCCO2 | u | 41 | u | n | u | 89
Cc1[nH]c2ccccc2c1C(=O)C(=O)N(C)C1CCCCC1 | 2.6µM | n | x | 2.6µM | x | n
O=c1c(Cc2ccc(Cl)cc2Cl)c(O)ccn1CC(F)(F)F | u | n | x | n | x | n
COc1ccc(OC)c(NC(=O)c2cc(-c3cc(C)ccc3O)n[nH]2)c1 | 6.6µM | n | u | u | u | n
CC(C)C(c1nnnn1Cc1ccco1)N1CCN(c2cccc(Cl)c2)CC1 (stereo unspecified) | n | n | u | n | n | n
O=C(CSc1ncnc2sc3c(c12)CCCC3)c1ccco1 | n | 68 | u | n | n | 156
CC(C)(C)C(=O)N1CCN(S(=O)(=O)c2ccc3c(c2)OCCCO3)CC1 | n | x | u | n | n | x
Cc1ccc(S(=O)(=O)N(C)CC(=O)OCC(=O)NC(=O)Nc2ccc3c(c2)OCCO3)cc1 | n | 55 | u | n | u | 68
C=CCn1c(SCC(=O)NCC2CCCO2)nc2scc(-c3ccco3)c2c1=O (stereo unspecified) | x | n | n | u | n | n
Cc1cc(C(=O)NN)c(Cl)cc1Cl | n | n | x | n | x | n
C/C(=N/NC(=O)c1cccs1)c1ccc(NC(=O)COc2ccc(Cl)cc2Cl)cc1 | n | 33 | u | n | 13µM | 94
COCCNc1ccc(-c2nc(-c3cccc(C)c3)no2)cc1[N+](=O)[O-] | x | x | u | x | n | x
Cc1ccc(C(=O)Nc2sc3c(c2C(=O)NCc2ccco2)CCCC3)cc1 | u | n | n | x | n | n
O=C(COc1ccc(Cl)cc1Cl)N(c1ccccn1)C1CCCCC1 | n | 30.3 | u | u | n | n
COc1cccc(-c2nnn(CC(=O)N3CCCCC3)n2)c1 | u | 21 | u | n | n | 41
COc1ccc(NS(=O)(=O)c2ccc(N3CCOCC3)c(NC(=O)c3ccc(OC)cc3)c2)cc1 | 11.7µM | n | u | n | u | n
COC(=O)c1cccc(NC(=S)Nc2ccc(Cl)c(Cl)c2)c1 | n | n | n | n | n | n
CN(C)c1oc(-c2ccc(OCc3ccccc3)cc2)nc1C#N | 5.2µM | 31 | u | n | n | 49
